HCMV inh = inhibitors of human cytomegalovirus. 410,000 compounds, 4.5% hits. AID 1259415. HFF cells, HCMV-luciferase reporter, 72 h; hits give low values. activity change, negative = inhibition, % at 57.5 µM; in the data active = activity change below about -60%; inconclusive = no clear call, values can overlap the other calls; inactive = above about -39%
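Compounds were evaluated in HFFs infected with an HCMV luciferase reporter virus (MOI 1 PFU/cell). Luciferase in lysates collected 72 h post infection served as the replication measure.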
Lassa entry inh = blocks Lassa virus binding to or entry into cells. Lassa virus pseudotype entry inhibition, cell reporter. Potency, µM (series often up to 37.9 µM), without a hit: top-dose activity change, negative = inhibition, usual class: inhibitors. 300,000 compounds, 1.2% hits. AID 540256; calls by dose curve; tested in HEK293 cells; note: potency is the fitted concentration of half-maximal effect; nearly all actives have a fitted effect of over 50% in size
HCV inhibitor = blocks hepatitis C virus; Huh7.5.1 HCVcc-Cre infection, luciferase reporter, 44 h; Potency, µM (doses to about 41.8 µM), for the others: at the highest dose activity change, negative = inhibition, most hits filed as inhibitors; 340,000 compounds, 3.4% hits; active = well fitted inhibition curve with a large enough effect; inconclusive = small, poorly fitted or top-dose-only effect, or another doubt; inactive = no such curve, though single readings can be large or run the other way; note: potency is the fitted concentration of half-maximal effect
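After 44 h co-culture of compound, cells and HCVcc-Cre (~0.5 moi), substrate is added for 15 min at room temperature and luciferase measured over 15 sec. Cells were seeded at 1,000/well and pre-cultured 4 h.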
MARV entry inh = inhibitors of Marburg virus binding or cell entry. Marburg virus pseudotyped entry inhibition, cell reporter. 300,000 compounds, 1.8% hits. Potency, µM (titrated, usually from 37.8 µM), for the others: top-dose activity change, negative = inhibition, hits mostly inhibitors. AID 540276; calls by dose curve; tested in HEK293 cells; note: potency is the fitted concentration of half-maximal effect
FMDV antiviral = blocks foot and mouth disease virus; FMDV antiviral cell-based qHTS; Potency, µM (highest dose often 57.9 µM), for the others: top-dose activity change, negative = inhibition, most hits filed as inhibitors; 410,000 compounds, 1.2% hits; AID 1159524; calls by dose curve; tested in HEK293T cells; note: read-out not given here; potency is the fitted concentration of half-maximal effect; nearly all actives have a fitted effect of over 45% in size
An asterisk follows results filed as active; ? = inconclusive; . = no result shown; + = active, no number; [ ] = remark or other dose. The list is not random: actives were taken first. Their share in the collection is about 7.9%. % is set by controls: 0 for no effect and ±100 for the full control effect.

SMILES	HCMV inh	Lassa entry inh	HCV inhibitor	MARV entry inh	FMDV antiviral
CC(C)=CCN1C(=O)[C@@]2(CC(C)=CC[C@@H](COc3ccccc3)O2)c2ccccc21	.	?	.	3%[14.2 µM]	.
COc1ccc(NC(=O)c2ccco2)cc1NC(=O)COc1cc(C)ccc1C(C)C	-79*	-1%[46.1 µM]	.	-27%[46.1 µM]	?
Cn1c(-c2cccc(Br)c2)n[nH]c1=O	-72*	-5%	-1%	-16%[46.1 µM]	-7%
COc1cc(/C=N/Nc2ccc(C(=O)O)cc2)ccc1O	99	?	-5%	?	?
CN(C)C(=O)Oc1ccnc2cc(Cl)ccc12	+	14%	-7%	1%[46.1 µM]	-12%
COc1ccc2sc(-c3ccccc3OC)c(C#Cc3cncn3C)c2c1	-30	.	?	.	-24%
Cc1cc(C(=O)Nc2nc(-c3ccccn3)cs2)ccc1[N+](=O)[O-]	-72*	?	11µM*	?	3%
CC(C)CC1C(=O)N(Cc2cn(CC3CCCCC3)nn2)CCS(=O)(=O)N1Cc1ccc(-c2ccncc2)cc1 (centres undefined)	-5	14µM*	.	.	-8%
CCN(CC)CCC(=O)N1c2ccccc2Sc2ccc(C(F)(F)F)cc21	-85*	.	.	.	.
C=C1N(S(=O)(=O)C(F)(F)F)CCC12CN(S(=O)(=O)c1ccc(C)cc1)c1ccccc12 (centres undefined)	-70*	.	.	.	.
CSc1cccc(NC(=S)N(CCN(C)C)C(C)c2ccccn2)c1 (centres undefined)	-38	?	?	10µM*	-2%
CCNc1ncc2nc(-c3cccs3)c(=O)n(CCC#N)c2n1	.	.	.	.	-20%
CCCCNc1nc(NCc2ccccc2)nc2ccccc12	-32	.	.	.	?
COc1ccc(COC(=O)N/N=C(\C)CC(=O)Nc2c(C)cc(C)cc2C)cc1	-4	7.3µM*	-14%	12%[46.1 µM]	-6%
Cc1cn2c(=O)c(S(=O)(=O)NC(C)c3ccccc3)c(C)nc2s1 (centres undefined)	12	1%[46.1 µM]	.	.	-14%
CCCS(=O)(=O)NC(=O)C1(C)CCCN(C(=O)c2cc3ccccc3s2)C1 (centres undefined)	23	.	.	.	-4%
NS(=O)(=O)c1ccc(NC(=O)CSc2nc3ccccc3n2-c2ccccc2)cc1	?	?	?	?	-3%
Cn1cnc([N+](=O)[O-])c1S(=O)(=O)c1ccc(Cl)cc1	333	20µM*	?	?	14µM*
Cc1cccc(NC(=O)COc2ccccc2C(=O)NC(C)c2ccccc2)c1 (centres undefined)	.	?	10µM*	?	-18%
CC(C)=CCC/C(C)=C/CNC(=O)C[C@H]1C[C@H](C(=O)N2CCOCC2)[C@@]2(CCC3CCCC3)c3[nH]c4cc(CCC(=O)N(C)C)ccc4c3CCN2C1=O	-108*	.	11µM*	.	?
O=C(Nc1nc(-c2ccccn2)cs1)c1ccccc1-n1cnnn1	-92*	.	?	.	-9%
COc1ccc(NC2CCCN(C(=O)CCc3cccc(Cl)c3)C2)cc1 (centres undefined)	-24	.	-4%	.	-14%
Cc1ccc(CSc2ncc(Cl)c(C(=O)Nc3nc4ccc(C)cc4s3)n2)cc1	11	11%[46.1 µM]	.	-6%[46.1 µM]	-7%
Cc1nc2ccccc2n(CC(=O)Nc2cc(Cl)cc(Cl)c2)c1=O	-61*	-23%	-28%	-12%	-28%
COc1cc(/C=C/C(=O)O)ccc1O	.	.	20%	.	-6%
SMILES	HCMV inh	Lassa entry inh	HCV inhibitor	MARV entry inh	FMDV antiviral
Cc1ccc(C)c(Nc2nn3c(=O)c4ccc(C(=O)NCCc5ccccc5)cc4nc3s2)c1	9	3%[46.1 µM]	.	.	0%
CCOC(=O)c1ccc(NC(=S)N2CCSC2c2ccc(Br)cc2)cc1 (centres undefined)	-61*	5%	?	7%	2%
CCOc1ccc(N(C(C)C(=O)N2CCCC2)S(C)(=O)=O)cc1 (centres undefined)	3	?	-8%	?	-5%
COc1ccc([C@H]2CC(=O)C=C(c3cc(Cl)ccc3C)C2)cc1	-36	.	-22%	.	-22%
C[C@]12CCC3C(CC[C@@H]4CC(=O)CC[C@]34C)C1CC[C@@H]2O (some centres undefined)	-21	0%[46.1 µM]	16%	?	-22%
Cc1ccc(S(=O)(=O)N2C[C@H]3C(=O)C[C@@H](c4ccccc4)N(S(=O)(=O)c4ccc(C)cc4)[C@H]3C[C@H]2c2ccccc2F)cc1	-9	.	.	.	-3%
COc1ccc(N2CCC[C@@H]2/C=C/C(=O)OC(C)(C)C)cc1	24	.	.	.	.
C#Cc1ccc([C@H]2C=C(C(=O)OCC=C)O[C@@H](OCCCCO)C2)cc1	-67*	.	11%	.	-8%
O=C(COc1coc(CN2CCN(c3ccc(F)cc3)CC2)cc1=O)Nc1ccccc1	-20	5%	?	-10%	-30%
Cc1n[nH]c(C)c1NC(=O)CN1CCN(S(=O)(=O)c2ccc(C(F)(F)F)cc2)CC1	?	.	15%	.	-9%
CCC[C@H]1[C@@H](N(C)C)CC[C@@]23CCCN2C(=O)CCC[C@@H]13	30	.	.	.	.
CCN(C(=O)COC(=O)c1ncc(Cl)c(Cl)c1Cl)c1c(N)n(Cc2ccccc2)c(=O)[nH]c1=O	0	.	15%	.	-2%
Cc1ccc(C(=O)Cn2c(=N)n(CCN3CCOCC3)c3ccccc32)cc1	72	.	-18%	.	-9%
CN1C(=O)C(C2(O)C(=O)N(Cc3ccccc3)c3cc([N+](=O)[O-])ccc32)c2ccccc21 (centres undefined)	-79*	.	.	.	.
O=C(CCN1CCN(CCO)CC1)N1c2ccccc2Sc2ccc(C(F)(F)F)cc21	35	.	13µM*	-6%	-5%
CCCN(CC(=O)Nc1ccccc1C)C(=O)Cc1c(C)nc2ccccc2c1C	-32	.	-3%	.	1%
CCOc1cc(C(=O)NN=C2CCCC2)cc(OCC)c1OCC	-76*	.	-27%	.	-18%
C1=C(c2ccc3c(c2)CN(Cc2cccn2-c2ncccn2)CCO3)Cc2ccccc21	.	.	.	.	-10%
CCc1ccc(-n2nc(C)c3c2NC(=O)CSC3c2ccccc2C)cc1 (centres undefined)	-80*	?	.	14%[46.1 µM]	?
Cn1cncc1C#Cc1c(-c2ccc(S(C)(=O)=O)cc2)sc2ccccc12	-29	.	4%	.	?
CCOc1ccc(N2C(=O)CN(CC(=O)OC)C2=S)cc1	-69*	-1%[46.1 µM]	11%	16%[46.1 µM]	14%
COc1nnc(-c2ccc(N3CCCCC3)c(NC(=O)c3ccccc3Cl)c2)c2ccccc12	-99*	?	.	?	?
CCOC(=O)c1ccc(NC(=O)Cn2nnc(-c3ccc(C(F)(F)F)cc3)n2)cc1	8	15%[46.1 µM]	.	-7%[46.1 µM]	5%
Cc1nc2c(-c3ccccc3)c(C)nn2c(C)c1CCC(=O)NCc1ccco1	-98*	.	5%	3%	-26%
CC(=O)c1ccc(NC(=O)Nc2nnc(N3CCCC(C)C3)s2)cc1 (centres undefined)	-18	18%[46.1 µM]	.	-3%[46.1 µM]	0%
SMILES	HCMV inh	Lassa entry inh	HCV inhibitor	MARV entry inh	FMDV antiviral
Oc1ccccc1Nc1nc(NCc2ccccc2)c2ccccc2n1	?	?	11µM*	?	?
COC(=O)c1ccc(CN2C(=O)[C@]3(OCCC=C[C@@H]3C)c3cc(OC)ccc32)cc1	.	.	.	-23%[14.2 µM]	.
O=C(Nn1c(Cc2ccccc2)nc2ccccc2c1=O)c1c(O)c2cccc3c2n(c1=O)CCC3	-66*	.	-10%	.	-28%
COc1ccc(-n2c(/C=C/c3ccc4c(c3)OCO4)nc3ccccc3c2=O)cc1	-84*	-17%	?	?	?
COc1ccc(COC(=O)N/N=C(\C)CC(=O)NCc2ccc(Cl)cc2)cc1	-18	?	2%	11%[46.1 µM]	3%
Cc1cccc(C(=O)N2CCC(=O)N([C@H](COCc3cccc(Cl)c3)Cc3ccccc3)CC2)c1	-8	.	.	.	-20%

Screening data (PubChem)
